Assay results published in PubChem BioAssay AID1159580 (chemical genetic matrix, 2015).
About 2,000 (36%) of roughly 5,500 compounds were called active. Another 18% or so got no clear call; they are omitted. Cut-off read from the data, not from the text of the source: active = normalized growth mostly below about 0.91 (no sharp cut-off); inconclusive = no clear call, values can overlap the other calls; inactive = mostly above about 0.92. Some of the results follow.

Assay: chemical genetic growth profiling, strain panel (AID 1159580);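 note: tested at 20 µM; growth read once vehicle control cultures reached saturation at 30 °C; 1 = growth at the plate median or of vehicle wells; lower values mean less growth of the strain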
Details: growth OD

Measured: normalized growth

C/C=C(/C)C(=O)O[C@@H]1[C@H](OC(C)=O)[C@@]2(CO)C(CC1(C)C)C1=CCC3[C@@]4(C)CC[C@H](O[C@@H]5O[C@H](C(=O)O)[C@@H](O[C@@H]6O[C@H](CO)[C@@H](O)[C@H](O)[C@H]6O)[C@H](O)[C@H]5O[C@@H]5O[C@H](CO)[C@@H](O)[C@H](O)[C@H]5O)[C@](C)(CO)C4CC[C@@]3(C)[C@]1(C)C[C@H]2O (some centres not stated)
inactive: S. cerevisiae deletion strains, locus YKL009W, strain mrt4, stronger effect = lower value 1.06 | S. cerevisiae deletion strains, locus YKL068W, stronger effect = lower value 1.01 | S. cerevisiae deletion strains, locus YKL085W, strain MDH1 (second series), stronger effect = lower value 1.06 | S. cerevisiae deletion strains, locus YKL085W, strain MDH1, stronger effect = lower value 1.06 | S. cerevisiae deletion strains, locus YKL160W, strain elf1, stronger effect = lower value 1.02 | S. cerevisiae deletion strains, locus YKR001C, strain vps1, stronger effect = lower value 1.01 | S. cerevisiae deletion strains, locus YKR026C, strain gcn3, stronger effect = lower value 0.99 | S. cerevisiae deletion strains, locus YKR091W, strain srl3, stronger effect = lower value 0.99 | S. cerevisiae deletion strains, locus YLL001W, strain dnm1, stronger effect = lower value 1.01 | S. cerevisiae deletion strains, locus YLL026W, stronger effect = lower value 0.988 | S. cerevisiae deletion strains, locus YLL041C, strain sdh2, stronger effect = lower value 0.983 | S. cerevisiae deletion strains, locus YLR027C, strain aat2, stronger effect = lower value 0.996 | S. cerevisiae deletion strains, locus YLR039C, strain RIC1, stronger effect = lower value 1.04 | S. cerevisiae deletion strains, locus YLR058C, strain SHM2, stronger effect = lower value 1.01 | S. cerevisiae deletion strains, locus YLR102C, strain apc9, stronger effect = lower value 1.02 | S. cerevisiae deletion strains, locus YLR113W, strain HOG1, stronger effect = lower value 0.967 | S. cerevisiae deletion strains, locus YLR221C, strain rsa3, stronger effect = lower value 1 | S. cerevisiae deletion strains, locus YLR258W, strain gsy2, stronger effect = lower value 0.981 | S. cerevisiae deletion strains, locus YLR262C, strain YPT6 (second series), stronger effect = lower value 1.01 | S. cerevisiae deletion strains, locus YLR262C, strain YPT6, stronger effect = lower value 1.08 | S. cerevisiae deletion strains, locus YLR268W, strain sec22, stronger effect = lower value 1.04 | S. cerevisiae deletion strains, locus YLR320W, strain mms22, stronger effect = lower value 0.973 | S. cerevisiae deletion strains, locus YLR330W, strain CHS5, stronger effect = lower value 1.01 | S. cerevisiae deletion strains, locus YLR342W, strain FKS1 (second series), stronger effect = lower value 1.05 | S. cerevisiae deletion strains, locus YLR342W, strain FKS1, stronger effect = lower value 0.988 | S. cerevisiae deletion strains, locus YLR357W, strain rsc2, stronger effect = lower value 0.984 | S. cerevisiae deletion strains, locus YLR370C, strain arc18, stronger effect = lower value 0.992 | S. cerevisiae deletion strains, locus YLR371W, strain rom2, stronger effect = lower value 1.03 | S. cerevisiae deletion strains, locus YLR384C, strain iki3, stronger effect = lower value 1 | S. cerevisiae deletion strains, locus YLR418C, strain cdc73, stronger effect = lower value 1 | S. cerevisiae deletion strains, locus YML016C, strain PPZ1, stronger effect = lower value 1.01 | S. cerevisiae deletion strains, locus YML032C, strain rad52, stronger effect = lower value 1.03 | S. cerevisiae deletion strains, locus YML120C, strain ndi1, stronger effect = lower value 1.01 | S. cerevisiae deletion strains, locus YML124C, strain tub3, stronger effect = lower value 1.02 | S. cerevisiae deletion strains, locus YMR058W, strain fet3, stronger effect = lower value 0.99 | S. cerevisiae deletion strains, locus YMR078C, strain ctf18, stronger effect = lower value 1.02 | S. cerevisiae deletion strains, locus YMR125W, strain sto1, stronger effect = lower value 0.959 | S. cerevisiae deletion strains, locus YMR129W, stronger effect = lower value 0.979 | S. cerevisiae deletion strains, locus YMR205C, strain PFK2, stronger effect = lower value 0.925 | S. cerevisiae deletion strains, locus YMR223W, strain ubp8, stronger effect = lower value 1.02 | S. cerevisiae deletion strains, locus YMR231W, strain pep5, stronger effect = lower value 0.973 | S. cerevisiae deletion strains, locus YMR307W, strain GAS1, stronger effect = lower value 1.08 | S. cerevisiae deletion strains, locus YNL067W, strain RPL9B, stronger effect = lower value 1.02 | S. cerevisiae deletion strains, locus YNL071W, strain lat1, stronger effect = lower value 1 | S. cerevisiae deletion strains, locus YNL183C, strain NPR1, stronger effect = lower value 0.969 | S. cerevisiae deletion strains, locus YNL209W, strain ssb2, stronger effect = lower value 0.988 | S. cerevisiae deletion strains, locus YNL233W, strain BNI4, stronger effect = lower value 1.01 | S. cerevisiae deletion strains, locus YNL248C, strain rpa49, stronger effect = lower value 1.02 | S. cerevisiae deletion strains, locus YNL250W, strain rad50, stronger effect = lower value 1.04 | S. cerevisiae deletion strains, locus YNL271C, strain bni1, stronger effect = lower value 1.03 | S. cerevisiae deletion strains, locus YNL298W, strain CLA4, stronger effect = lower value 1.01 | S. cerevisiae deletion strains, locus YNL307C, strain MCK1, stronger effect = lower value 1.03 | S. cerevisiae deletion strains, locus YNL322C, strain KRE1 (second series), stronger effect = lower value 0.983 | S. cerevisiae deletion strains, locus YNL322C, strain KRE1, stronger effect = lower value 1.01 | S. cerevisiae deletion strains, locus YNR049C, strain mso1, stronger effect = lower value 0.982 | S. cerevisiae deletion strains, locus YNR052C, strain pop2, stronger effect = lower value 1.02 | S. cerevisiae deletion strains, locus YOL006C, strain TOP1, stronger effect = lower value 0.991 | S. cerevisiae deletion strains, locus YOL012C, strain htz1 1.42 | S. cerevisiae deletion strains, locus YOL147C, strain pex11, stronger effect = lower value 1.02 | S. cerevisiae deletion strains, locus YOR001W, strain rrp6, stronger effect = lower value 0.992 | S. cerevisiae deletion strains, locus YOR061W, strain CKA2, stronger effect = lower value 1.01 | S. cerevisiae deletion strains, locus YOR069W, strain VPS5, stronger effect = lower value 1 | S. cerevisiae deletion strains, locus YOR070C, strain gyp1, stronger effect = lower value 1 | S. cerevisiae deletion strains, locus YOR080W, strain dia2, stronger effect = lower value 0.968 | S. cerevisiae deletion strains, locus YOR083W, strain WHI5, stronger effect = lower value 1.02 | S. cerevisiae deletion strains, locus YOR106W, strain vam3, stronger effect = lower value 1.01 | S. cerevisiae deletion strains, locus YOR136W, strain idh2, stronger effect = lower value 1.02 | S. cerevisiae deletion strains, locus YOR144C, strain elg1, stronger effect = lower value 1.02 | S. cerevisiae deletion strains, locus YOR184W, strain ser1, stronger effect = lower value 1.02 | S. cerevisiae deletion strains, locus YOR231W, strain MKK1, stronger effect = lower value 0.967 | S. cerevisiae deletion strains, locus YOR265W, strain rbl2, stronger effect = lower value 0.993 | S. cerevisiae deletion strains, locus YOR270C, strain vph1, stronger effect = lower value 0.883 | S. cerevisiae deletion strains, locus YOR290C, strain snf2, stronger effect = lower value 0.966 | S. cerevisiae deletion strains, locus YOR316C, strain cot1, stronger effect = lower value 1.02 | S. cerevisiae deletion strains, locus YPL051W, strain arl3, stronger effect = lower value 1.02 | S. cerevisiae deletion strains, locus YPL055C, strain LGE1, stronger effect = lower value 1 | S. cerevisiae deletion strains, locus YPL078C, strain atp4, stronger effect = lower value 1.01 | S. cerevisiae deletion strains, locus YPL106C, strain sse1, stronger effect = lower value 0.981 | S. cerevisiae deletion strains, locus YPL240C, strain hsp82, stronger effect = lower value 1.01 | S. cerevisiae deletion strains, locus YPL241C, strain CIN2, stronger effect = lower value 1 | S. cerevisiae deletion strains, locus YPL256C, strain CLN2, stronger effect = lower value 0.967 | S. cerevisiae deletion strains, locus YPR119W, strain clb2, stronger effect = lower value 1.03 | S. cerevisiae deletion strains, locus YPR141C, strain kar3, stronger effect = lower value 1.04 | S. cerevisiae deletion strains, locus YPR163C, strain tif3, stronger effect = lower value 1.02 | S. cerevisiae deletion strains, locus YPR167C, strain met16, stronger effect = lower value 1.02 | S. cerevisiae deletion strains, strain wtn01, stronger effect = lower value 1.02 | S. cerevisiae strains, strain wild type, stronger effect = lower value 1.01
